# Compounds without any hit were thinned out: in the full panel of roughly 83,000, 20% have a hit.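 Interpretation: 100, growth as untreated; towards 0, rising growth inhibition; 0, no net growth; 0 to -100, cell death. Compounds scoring below 10 were considered active.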 Unmarked numbers belong to inactive results. Calls of active or inactive are those of the source.
# Key:
# Test in all cases: NCI-60 one-dose screen, 48 h (100 = growth as untreated, 0 = no growth, -100 = all killed)
# Settings in all cases: 10 µM unless noted
# [1] = system: SR leukemia
# [2] = system: RPMI-8226 leukemia
# [3] = system: OVCAR-8 ovarian
# [4] = system: OVCAR-5 ovarian
# [5] = system: OVCAR-4 ovarian
# [6] = system: SK-OV-3 ovarian
# [7] = system: IGROV1 ovarian
# [8] = system: OVCAR-3 ovarian
# [9] = system: HS 578T breast
# [10] = system: NCI/ADR-RES ovarian
# [11] = system: T-47D breast
# [12] = system: BT-549 breast
# [13] = system: MDA-MB-435 melanoma
# [14] = system: SW-620 colon
# [15] = system: MCF7 breast
# [16] = system: HCT-116 colon
# [17] = system: HCC-2998 colon
# [18] = system: KM12 colon
Compound,growth [1],growth [2],growth [3],growth [4],growth [5],growth [6],growth [7],growth [8],growth [9],growth [10],growth [11],growth [12],growth [13],growth [14],growth [15],growth [16],growth [17],growth [18]
O=C(CN1C(=O)S/C(=C\c2ccccc2)C1=O)Nc1ncc(Cc2ccccc2Cl)s1,113%,103%,93.3%,103%,89.6%,102%,94.6%,109%,102%,96.2%,88.1%,113%,93.6%,105%,92.7%,94.5%,105%,102%
COc1ccc(C(=O)Nc2cccc(-c3cc(=O)c4c(OC)c(OC)c(OC)cc4o3)c2)cc1,28.6%,18.8%,57.9%,95.6%,62%,108%,53.9%,66.8%,42.9%,60.2%,45%,51.4%,69.6%,88%,66.5%,47.8%,70.3%,46.3%
Cc1cc(C)c2c(c1)N(C)c1ncnc(-n3cnc4cc(C)ccc43)c1CC2C (configuration not stated),4.51% (active),9.87% (active),17.1%,76.6%,61.5%,3.2% (active),44.7%,8.19% (active),25.1%,14.6%,28.8%,29.8%,8.39% (active),21.4%,17.1%,11.1%,52.1%,22.7%
COc1ccc(C(=O)/C=C/c2c(C(F)(F)F)nc3ccccn23)cc1OC,-9.91% (active),6.41% (active),10.9%,9.01% (active),5.92% (active),17.3%,17.3%,-51.3% (active),4.59% (active),-22.7% (active),-10.7% (active),4.31% (active),10.4%,-4.44% (active),8.07% (active),-34.1% (active),-9.15% (active),3.34% (active)
CCCNC(=O)Nc1ccc2cc3ccc(NC(=O)NCCC)cc3nc2c1,37.2%,76.1%,74.5%,90.1%,65.2%,95.1%,34.4%,70.1%,48.4%,96.9%,46.6%,82.1%,77.4%,92%,62.6%,76.3%,98.4%,70.9%
CCCOC(=O)Nc1nc2ccc(SCC(C)C)cc2s1,14.3%,28.4%,60.5%,60.1%,61.2%,48.5%,55.4%,15.6%,65.3%,16.1%,37.8%,52.3%,-7.7% (active),33.8%,19.7%,34.6%,77.1%,38.8%
CN1CCN(c2cc(Nc3cc(C4CC4)[nH]n3)nc(Nc3ccc(CC(=O)NCc4cccc(F)c4)cc3)n2)CC1,30.3%,54.3%,40.7%,11%,43.9%,24%,-13.8% (active),41.7%,-6.93% (active),94.4%,64.5%,43.2%,24.9%,11.5%,20%,8.53% (active),35.1%,9.2% (active)
CCN(CC)CCCCCNc1cc(OC(=O)c2ccc(Cl)cc2)cc2cccnc12,75.3%,97.7%,88.3%,118%,39.9%,119%,161%,78.7%,117%,95.1%,56%,98%,120%,105%,86.5%,83.6%,84.9%,111%
CC(C)(Sc1cc(C(C)(C)C)c(OC(=O)CCCC(=O)O)c(C(C)(C)C)c1)Sc1cc(C(C)(C)C)c(OC(=O)CCCC(=O)O)c(C(C)(C)C)c1,61.6%,21.9%,36%,76.2%,79.6%,91.5%,36.6%,21.1%,57%,70%,49.5%,39.8%,27.8%,41.4%,30%,15.9%,22.1%,10.9%
CNC(=O)c1ccccc1Oc1nc(Nc2cc(OC)c(OC)c(OC)c2)ncc1Br,42.9%,73.1%,72.2%,71.2%,49.5%,70.1%,46.8%,66%,69.2%,66.8%,62.2%,62.7%,74.5%,46.7%,44.5%,46.5%,51.6%,11%
C=C1C(=O)O[C@H]2[C@H]1CC/C(Cn1cc(-c3ccccc3)nn1)=C\CC[C@@]1(C)O[C@@H]21,3.11% (active),-20.5% (active),5.7% (active),-2.95% (active),35.9%,107%,6.52% (active),-84.3% (active),81.1%,43.6%,-38% (active),-61.1% (active),-21.5% (active),-79.1% (active),-60.1% (active),-67.1% (active),5.21% (active),56%
O=C(Nc1ccccc1)Nc1ncnc2c1ncn2-c1ccc(Cl)cc1,74.1%,100%,83.7%,74.5%,-29.6% (active),75.4%,78.5%,99.5%,79.8%,74.6%,63.8%,102%,92.1%,97.7%,82.5%,36.6%,105%,87.1%
CN(c1cc2ncc(=O)[nH]c2cc1NC(N)=NCc1ccc(Cl)cc1)C1CCCCC1,-22.7% (active),8.99% (active),70.4%,73.2%,72.7%,84.7%,61.6%,82.3%,64.2%,115%,47.6%,82%,40.2%,6.15% (active),-44.2% (active),24.9%,-10.5% (active),28.7%
CSc1nc2ccccc2cc1/C=C1/C=C(c2ccccc2)NC1=O,27.4%,81.9%,82.5%,99.5%,84.7%,85.1%,79.4%,71.7%,80%,76.2%,79.9%,77.4%,3.27% (active),55.4%,49.8%,56.8%,93.2%,59.6%
O=C(CN1C(=O)S/C(=C\C(Cl)=C\c2ccccc2)C1=O)NCCc1ccc(O)cc1,1.71% (active),0.0656% (active),14%,77.7%,56.4%,90.1%,-12.9% (active),-14.4% (active),36.3%,19.6%,11.4%,22.1%,2.68% (active),4.78% (active),20.1%,-78.8% (active),66.8%,5.78% (active)
Nc1cc(C(=O)NC[C@H]2CN(c3ccc(N4CCC(C(=O)O)CC4)cc3)C(=O)O2)ccc1Cl,95.4%,100%,103%,96.1%,107%,113%,103%,114%,107%,103%,98.3%,104%,108%,97.7%,95.3%,105%,107%,100%
N=C(N)c1ccc(-c2ccc(-c3ccccc3)o2)cc1,-29.3% (active),-36.7% (active),-59.3% (active),-10.9% (active),-4.49% (active),-18.3% (active),-25.7% (active),-38.4% (active),-18.1% (active),-5.17% (active),-46% (active),40.8%,-91.2% (active),-75.7% (active),-57.2% (active),-100% (active),-74.5% (active),-80.3% (active)

Compound,growth [1],growth [2],growth [3],growth [4],growth [5],growth [6],growth [7],growth [8],growth [9],growth [10],growth [11],growth [12],growth [13],growth [14],growth [15],growth [16],growth [17],growth [18]
CCCCCCC12CCC(=O)N1CCc1cncn12 (configuration not stated),116%,94.6%,101%,98.7%,119%,99.2%,105%,118%,112%,104%,91.9%,114%,105%,102%,94.8%,106%,108%,113%
C=C(CBr)[C@@H]1CC[C@]2(C(=O)O)CC[C@]3(C)[C@H](CC[C@@H]4[C@@]5(C)CCC(=O)C(C)(C)[C@@H]5CC[C@]43C)[C@@H]12,60%,42.3%,84.2%,89.8%,75.3%,121%,103%,70.8%,92.2%,83.4%,67.9%,84%,95.6%,85.5%,78.2%,72.6%,95.7%,68.6%
CCNCCNc1cc(C2CCCCC2)c(C#N)c2nc3ccccc3n12,-10.4% (active),-13.9% (active),26.2%,18.2%,28.3%,28.2%,7.32% (active),-67.9% (active),-5.65% (active),35.5%,-19.4% (active),-19.7% (active),-38.6% (active),7.58% (active),14.7%,-4.22% (active),13.6%,38.8%
CN(C)S(=O)(=O)c1cccc(C(=O)Nc2nc(-c3ccc(F)c(F)c3)cs2)c1,41%,63.2%,48.9%,86.1%,37.2%,108%,41.6%,70.8%,107%,22.5%,19.7%,52.5%,83.3%,93.9%,48.4%,57.6%,88.1%,97.4%
N=C(N)c1ccc(-c2ccc(-c3ccc(Cl)c(Cl)c3)s2)nc1,3.84% (active),-8.11% (active),-19.9% (active),20.1%,16.3%,86.6%,-40.6% (active),-77.8% (active),67.6%,82.9%,56.2%,87.5%,10.8%,-56.6% (active),-64.6% (active),-50.8% (active),-61.9% (active),-74.6% (active)
CCCCNCCCCCNc1cc(OC)cc2cccnc12,71.1%,76.9%,99.3%,91.4%,60.1%,95.2%,118%,107%,99%,95.9%,79.4%,91%,102%,100%,84.6%,85.9%,95.4%,114%
CSc1nc2ccccc2cc1/C=[N+](\[O-])c1ccccc1,22.1%,14.5%,39.5%,91.1%,70.8%,87.3%,77.3%,66.9%,74.1%,28.5%,61.6%,66.1%,45.9%,28.9%,24.9%,10.4%,110%,100%
CCOc1ccccc1Cn1ccnc1CCc1c(Cl)c(O)cc(O)c1C(=O)OC,91.5%,86.9%,97.7%,95.8%,114%,91.9%,94.8%,106%,107%,93.5%,92.4%,98.8%,110%,104%,91.7%,89.3%,97.8%,98.4%
CCCCCCCCCCCCCCCCOCCCOP(=O)(O)C1CCCN(O)C1=O (configuration not stated),7.77% (active),10.9%,23.8%,20%,16.5%,34.4%,-2.28% (active),17.3%,83.1%,8.85% (active),43.2%,32.2%,14.3%,20.9%,18.5%,14.5%,3.73% (active),7.79% (active)
CCOC(=O)c1cc(C)n(-c2ccc(C(=O)O)cc2)c1C,75.5%,104%,87.6%,76.7%,94.6%,92.8%,107%,115%,90.8%,89.6%,102%,76.1%,107%,64.4%,67.1%,67.5%,133%,95.3%
Nc1ncnc2c1C(c1ccccc1)c1ccc3ccccc3c1O2 (configuration not stated),55.1%,80.8%,79.6%,99%,86.5%,64.7%,77.8%,93.9%,93.7%,80.9%,55.7%,73.3%,79.3%,94.9%,67.4%,85.3%,102%,88.3%
COc1ccc(-c2nc3cc(C(=O)NCc4ccccc4)ccc3n2C2CCCCC2)cc1,43.8%,69.2%,93%,84.9%,80.4%,102%,105%,85.8%,76.3%,88.5%,68.2%,80.9%,81.7%,94.9%,76.6%,82.9%,79.3%,57.4%
Cc1cc(=O)n(C(=O)Nc2ccccc2Cl)c2cc(O)ccc12,112%,97.8%,95.5%,102%,107%,95%,104%,106%,98.7%,99.9%,97.1%,94.4%,104%,93.7%,101%,101%,98.5%,98.1%
CN(C)c1ccc(C(=O)OCCCCCCl)cc1,89.4%,106%,106%,75.6%,95.4%,102%,101%,95.4%,103%,97.6%,82%,94.1%,96.6%,99.9%,95.1%,96.7%,98.4%,97%
Nc1nc(-c2ccc(Cl)cc2)nc2c1sc(=S)n2-c1ccccc1,-17.8% (active),45.5%,32.4%,62.6%,-20.1% (active),23.4%,44.9%,40.2%,19.9%,43.8%,14.8%,54.9%,57.4%,55.3%,57.6%,20.1%,72.3%,36%
Nc1[nH]n2cc(-c3ccccc3)nc2c1N=Nc1ccc(S(N)(=O)=O)cc1,13.3%,5.77% (active),36.6%,65.4%,36.9%,13.3%,15.3%,46.8%,5.14% (active),90%,42.8%,59.5%,28.9%,26.1%,45.5%,22.6%,45.5%,33.3%
CCOC(=O)C1=C(N)Oc2c(sc3c(F)cccc23)C1c1ccc(O)cc1 (configuration not stated),15.3%,25.2%,44.1%,92.4%,38.4%,78.9%,48.9%,45.3%,31.9%,36.6%,26.5%,23.3%,5.63% (active),31.1%,14.9%,26%,38%,24%
